PubChem BioAssay AID1490 (National Center for Advancing Translational Sciences (NCATS), 2009)
Values joined by “and” are separate entries in the source; they are usually repeats but may differ in a detail not shown here. Identical values can stand only once. In all, about 310,000 compounds went through this assay and about 11,000 (3.5%) were called active. Another 4% or so got no clear call; they are omitted. Calls come from the whole dose curve; as a rule, active = well fitted inhibition curve with a large enough effect; inconclusive = small, poorly fitted or top-dose-only effect, or another doubt; inactive = no such curve, though single readings can be large or run the other way. Only a selection was taken, and actives are over-represented in it overall. Non-standard residues stand in square brackets, D forms with d. Residues, ends and D or L forms follow the SMILES beside them. *: point of attachment. PhAc = O=C(Cc1ccccc1)*

These compounds were tested against 4'-phosphopantetheinyl transferase ffp (Bacillus subtilis) (UniProt Q9F4F7) (assay: qHTS Assay for Inhibitors of Bacillus subtilis Sfp phosphopantetheinyl transferase (PPTase)). Settings: Biochemical Sfp PPTase activity.
In short: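 After 15 min at room temperature with compound, 15 nM Sfp received 5 uM rhodamine-CoA plus 12.5 uM BHQ-2-ybbR (50 mM Hepes pH 7.6, 10 mM MgCl2). Rate came from the fluorescence difference over 30 min, ex 525/em 598 nm.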
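Note: the enzyme is Sfp with the accession as filed and its product quenches rhodamine fluorescence.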
Potency is the fitted concentration of half-maximal effect.
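Throughout, for Largest response in the series, negative = inhibition: 0% = enzyme reaction without inhibitor and -100% = no enzyme wells.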

Largest response in the series, negative = inhibition, inactive:
CCNc1nc(-c2cc3ccccc3o2)cs1 -14.8%, COc1ccc2c(c1)c1nc3n(c(=O)c1n2CC(=O)Nc1ccccc1)CCS3 1.1%, Cc1ccc(OC(=O)c2c(C)nn(-c3ccccc3)c2C)cc1 -5.58%, CN(c1ccc(O)cc1)c1nc(-c2cccnc2)cs1 0.24%, Cc1csc(NC(=O)Nc2ccccc2[N+](=O)[O-])n1 -6.55%, COCn1c(C(O)c2ccccc2)cc2ccccc21 (stereo unspecified) 9.58%, CC(=O)Nc1ccc(/C=N/NC(=O)c2cccs2)cc1 9.99%, O=C(/C=C/c1cccc(F)c1)NC1CC1 29.9%, c1ccc(Cc2nn3c(Cn4cnc5ccccc54)nnc3s2)cc1 -63.8%, c1coc(CNc2ncnc3ccccc23)c1 8.96%, O=C(NNS(=O)(=O)c1ccc([N+](=O)[O-])cc1)C1CCCCC1 5.3%, Cc1cnc(NC(=O)c2ccc(Cl)nc2)s1 3.16%, CCC(CC)COC(=O)C1=C(C)NC(=O)NC1c1ccc([N+](=O)[O-])cc1 (stereo unspecified) 7.14%, CC1CCN(C(=O)C2CCN(S(=O)(=O)N3CCC4(CC3)OCCO4)CC2)CC1 17.9%, COc1ccc(/C=C/C(=O)N2CCCC2)cc1OC -0.604%, COc1cc(/C=C(/NC(=O)c2ccc(Cl)cc2Cl)C(=O)O)cc(OC)c1OC 1.15%, COc1ccc(NC(=O)CSc2nncc(=O)n2N)cc1OC 9.26%, Cc1ccc(C)c(OCCC(=O)OCC(=O)N2CCN(c3ccccc3)CC2)c1 -6.17%, COc1ccccc1C(=O)NC(=S)Nc1ccccc1N1CCCCC1 5.21%, Cc1cc(C)n(-c2ccc3nncn3n2)n1 10.3%, O=C1OC2(CCCCC2)CC2=C1C1O[C@](c3ccsc3)(Cc3ccccc31)O2 -2.9%, CCOc1ccc(CNC(=O)CCC(=O)N2CCSc3ccccc32)cc1 11.6%, CC1CCN(S(=O)(=O)c2ccc(NC(=O)C3CC(=O)N(c4ccccc4)C3)cc2)CC1 (stereo unspecified) 6.28%, CCN(CC)c1ccc(C(=O)N/N=C(\C)c2cccc(OC)c2)cc1 -1.28%, COc1ccc(-n2c(-c3ccc(OC)c(OC)c3)n[nH]c2=S)cc1 -14.3%, Cc1ccc(-c2ncc(Cl)cc2-c2ccc(S(C)(=O)=O)cc2)cn1 13.6%, COc1cc(C(=O)N[C@@H](C)C(=O)NCc2ccco2)cc(OC)c1OC 8.28%, CCOC(=O)c1cnc(SCC(=O)NCc2ccco2)nc1N -17.3%, O=C(CCN1c2ccccc2Sc2ccccc21)Nc1ccccc1 -1.89%, N#CCC(=O)NC1CCC(CC2CCC(NC(=O)CC#N)CC2)CC1 (stereo unspecified) -5.45%, Cc1c(-c2cccc(Cl)c2)nc2ccccc2c1C(=O)OCC(=O)N(C)C1CCS(=O)(=O)C1 (stereo unspecified) 1.32%, C[C@H](NC(=O)c1nc[nH]c1C(=O)NCC(=O)OC(C)(C)C)c1ccccc1 10.2%, CCOC(=O)N1CCN(C(=O)c2ccc3c(=O)n(CCc4ccc(OC)c(OC)c4)c(=O)[nH]c3c2)CC1 8.01%, CN(C)c1nc(Nc2ccc(Cl)c(Cl)c2)nc(N(C)C)n1 3.3%, Cc1ccc(NC(=O)Nc2cccnc2)cc1 2.48%, O=C(Nc1cccc(C(F)(F)F)c1)c1cc(Br)cc(Br)c1O -10.2%, COc1ccc(N(C(=O)c2cccnc2)S(=O)(=O)c2ccc(OC)c(OC)c2)cc1 3.04%, O=C(NN1C(=O)C2C(C1=O)C1C=CC2C12CC2)c1ccccc1Cl (stereo unspecified) 12.4%, CCCNC(=O)CCc1c(C)nc2c(c(C)nn2-c2ccc(C)cc2)c1C 20.1%, CCOC(=O)C1=NOC(Cn2cc(C(C)=O)c(=O)[nH]c2=O)C1 (stereo unspecified) 15.9%, O=c1ccc2cc(S(=O)(=O)NCCCc3ccccc3)ccc2[nH]1 6.03%, O=C1/C(=C\c2ccsc2)NC(=S)N1c1ccccc1 4.5%, CC1(C)Cc2c(sc(NC(=O)C(=O)NCC3CCCO3)c2C(=O)O)CO1 (stereo unspecified) 8.68%, Cc1cc(C)c2oc(C(=O)Nc3ccc(S(=O)(=O)Nc4nccc(C)n4)cc3)cc(=O)c2c1 13.2%, C=CCNc1nnc(C)c2ccccc12 4.78%, CCCn1nnnc1NCc1ccc(OC)cc1 10.3%, CSc1ccccc1N1CCN(CCCCCC(=O)NC2CCCc3ccccc32)CC1 (stereo unspecified) -7.93%, CC1CC(C)CN(C(=O)CCNC(=O)Cn2cnc3ccccc3c2=O)C1 (stereo unspecified) -7.35%, CCc1nnc(NC(=O)/C=C/c2ccc(C)o2)s1 1.89%, CSc1ccccc1OCc1cc(C(=O)N(C)CCc2c(C)n[nH]c2C)no1 0.222%, O=C(c1cccc([N+](=O)[O-])c1)N1CCN(C(=O)c2ccco2)CC1 3.81%, O=c1[nH]c(=O)c2nc3ccccc3nc2[nH]1 8.31%, Cc1ccccc1/C=C\c1nc(O)c([N+](=O)[O-])c(=O)[nH]1 2.6%, COc1ccc(/C(C)=N\NC(=O)c2ccc(-c3ccccc3)cc2)c(F)c1 12.8%, O=C(CN(C(=O)CNC(=O)c1cccs1)c1cccc(F)c1)NC1CCCCC1 6.32%, CCN(CC)c1ccc(/C=N/Nc2nc(C)cc(=O)[nH]2)cc1 -16.8%, NS(=O)(=O)c1ccc(NC(=S)N2CCCC2)cc1 13.2%, COc1ccccc1N1CCN(/N=C/c2ccc(O)cc2O)CC1 -7.55%, Cc1ccc(S(=O)(=O)N2CCN(C(=O)N3CCOCC3)CC2)c(C)c1 12%, O=C(O)C1CC=CC2CCN(C3CCCCC3)C(=O)C21 (stereo unspecified) 40%, NC(=O)CC[C@@H]1NC(=O)[C@H](CO)NC(=O)c2cc([N+](=O)[O-])cc(I)c2NCC[C@@H](C(N)=O)NC1=O -7.09%, O=C(CSc1nnc(-c2cccnc2)n1Cc1ccco1)c1ccc(Cl)cc1 5.12%, O=C(Nc1cc2ccccc2oc1=O)C1CCCCC1 26.6%, COC(=O)c1c(NC(=O)C(=O)N2CCCCC2)sc2c1CC(C)(C)OC2 -1.3%, Cc1cc(C(=O)Nc2c(C)nn(Cc3ccccc3)c2C)on1 18.5%, CCNC(=O)N1CCCC(C(=O)c2ccc(-c3ccccc3)cc2)C1 (stereo unspecified) 4.19%, Cn1c(CNC(=O)c2ccccc2F)nnc1SCc1ccc(F)cc1 -14.5%, Cn1c2ccccc2c(=O)c2c(O)cccc21 1.81%, CC(C)C[C@@H](NC(=O)[C@H]1CCCN1C(=O)Cc1ccccc1)C(N)=O (PhAc-[dP]-[dL]-NH2) 21.3%, S=C(Nc1ccc(Br)cc1)NC1CCN(Cc2ccccc2)CC1 5.78%, O=S(=O)(c1ccc(Br)cc1)c1nc(-c2ccccc2)oc1N1CCOCC1 -5.06%, Cc1ccc(C2C3=C(Nc4[nH]n(-c5ccccc5)c(=O)c42)c2ccccc2C3=O)cc1 (stereo unspecified) -4.89%, NC(=O)C1CC(=O)N(c2ccc(OCC(=O)NCc3ccccc3)cc2)C1 (stereo unspecified) 23.9%

Potency, active:
Cc1cc(-c2n[nH]c(=S)n2/N=C/C(Br)=C/c2ccccc2)n[nH]1 39.8 µM, COc1ccc(-n2c(=S)[nH]c3sc4c(c3c2=O)CCc2ccccc2-4)cc1 17.8 µM, CC1CCN(C(=S)c2cccc(O)c2)CC1 25.1 µM, c1csc(-c2cn3c(n2)SCC3)c1 79.4 µM, O=c1oc2ccccc2cc1-c1cn(-c2ccccc2)c(=S)[nH]1 35.5 µM, COc1ccccc1-c1nnc(NC(=O)c2ccc3ncsc3c2)o1 79.4 µM, O=C(CN1CCN(S(=O)(=O)c2ccc(Cl)s2)CC1)NCc1ccc(Cl)cc1 56.2 µM, CCn1cc(C(=O)NCCCN2CCCCCC2)c(=O)c2cc(S(=O)(=O)N3CCc4ccccc4C3)ccc21 89.1 µM, C=CC(=O)c1ccc2ccccc2c1 3.55 µM and 31.6 µM, COc1ccccc1CN1CCN(Cc2cc(OC)c(OC)cc2OC)CC1 79.4 µM, O=C(c1c(Cl)cccc1Cl)N1CCN(c2cccc3[nH]ccc23)CC1 89.1 µM, O=C(Nc1ccccc1)c1nnsc1S(=O)(=O)c1ccc(Cl)cc1 11.2 µM, NS(=O)(=O)c1ccc(CCNC(=S)Nc2ccc(S(N)(=O)=O)cc2)cc1 20 µM, CC1(C)CC(=O)c2cnc3nc4ccccc4n3c2C1 50.1 µM, COc1ccc(-c2nn(-c3ccccc3)cc2/C=C2/SC(=S)N(CCCC(=O)O)C2=O)c(C)c1 56.2 µM, O=C1CCC(=O)N(O)CCCCCNC(=O)CCC(=O)N(O)CCCCCNC(=O)CCC(=O)N(O)CCCCCN1 89.1 µM, Cc1ccc(/C=C(\C#N)C(=O)Nc2cccc3ncccc23)o1 8.91 µM, CC1CCN(C(=S)c2cccc([N+](=O)[O-])c2)CC1 44.7 µM
